According to PubChem BioAssay (NCATS):
Records with an inconclusive call do not appear. A number with no mark means an inactive call. The call rests on the fitted dose curve; in most records, active means well fitted activation curve with a large enough effect; inconclusive means small, poorly fitted or top-dose-only effect; inactive means flat fitted curve, though single readings scatter.

test: Cellular Toxicity (caspase-3) H-4-II-E (AID 663); details: H-4-II-E rat hepatoma, scaled: DMSO 0%, 100 µM tamoxifen 100%; at 92.2 µM (top of the series);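 further: cells exposed to compound for 16 hr before readout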
Text: NIH Chemical Genomics Center [NCGC]
NIH Molecular Libraries Screening Centers Network [MLSCN]
National Institutes of Environmental Health Sciences [NIEHS]
National Toxicology Program [NTP]
We have developed a 1536-well cell-based assay for quantitative high throughput screening (qHTS) against a number of cell lines to determine in vitro caspase 3/7 of small molecules. This particular assay uses the H-4-II-E cell line which is derived from rat hepatoma.
NCGC Assay Protocol Summary:
The Caspase-Glo 3/7 assay (Promega) is a homogeneous method to measure caspase-3 and caspase-7 activities in cultured cells. The quantitation of caspase 3/7 activity is based on the cleavage of a peptide-aminoluciferin substrate. After caspase cleaves the substrate the free aminoluciferin is liberated and serves as the substrate of luciferase, which generates the light. The luminescent signal is proportional to amount of caspase 3/7 activity present.
Using the Caspase-Glo 3/7 assay, the amount of caspase 3/7 activity was measured in the H-4-II-E cell line with complete culture medium following compound treatment for 16 hours. The assay was performed in opaque white 1536-well plates. In the screen, tamoxifen and doxorubicin were used as positive controls. Library compounds were measured for their ability to cause the activation of caspase 3/7 in the cell line, as reflected by an increase in luminescence signal, in a concentration-dependent manner. Data were normalized to the controls for basal activity (DMSO only) and 100% stimulation (100 uM tamoxifen). AC50 values were determined from concentration-response data modeled with the standard Hill equation.
qHTS protocol for caspase 3/7 assay in H-4-II-E cells
[Step] [Parameter] [Value] [Description]
1. Reagent; 5 uL; 1500 H-4-II-E cells/well
2. Time; 5 hr; 37 °C incubation
4. Controls; 23 nL; Tamoxifen 0.23 uM to 100 uM & Doxorubicin 7.0 pM to 100 uM
5. Time; 16 hr; 37 °C incubation
6. Reagent; 5 uL; Caspase-Glo 3/7 reagent
7. Time; 20 min; Room Temperature
8. Detection; Luminescence; Viewlux plate reader
Keywords: caspase 3/7, apoptosis, H-4-II-E cell line, luminescence, NTPHTS, NTPHTS_NCGC, NIEHS, EPA, DSSTox, MLSMR, MLSCN, NIH Roadmap, qHTS, NCGC

| SMILES | caspase-3 activation [%] |
| --- | --- |
| CC(C)(c1cc(Br)c(OCC(Br)CBr)c(Br)c1)c1cc(Br)c(OCC(Br)CBr)c(Br)c1 (stereo not given) | 1.29 |
| O=c1[nH][nH]c(=O)c2cc([N+](=O)[O-])ccc12 | -0.659 |
| Oc1c(Cl)ccc(Cl)c1Cl | 0.28 |
| O=C(O)c1ccccc1C(=O)O | -0.105 |
| CC(=O)CC(C)C | 1.31 |
| C=C(C)C(=O)OC | 1.27 |
| Cc1cccc([N+](=O)[O-])c1C(=O)O | 1.44 |
| Cc1cccc(C)c1O | -0.375 |
| CCOCCOCC | 1.77 |
| CC(=O)c1cccc([N+](=O)[O-])c1 | -1.03 |
| FB(F)F | 0.388 |
| Cc1ccc2ccccc2c1[N+](=O)[O-] | -1.44 |
| CC(N)CN (stereo not given) | 0.364 |
| Cc1cc(C(=O)O)ccc1[N+](=O)[O-] | -0.927 |
| O=[N+]([O-])c1ccc(NCCO)c(OCCO)c1 | 0.77 |
| NC(=O)CCCCC(N)=O | 0.202 |
| CCCCCCCN | 2.21 |
| CNc1ccc([N+](=O)[O-])cc1 | 0.918 |
| Nc1nc2ccccc2[nH]1 | -0.868 |
| NS(=O)(=O)O | 1.83 |

| SMILES | caspase-3 activation [%] |
| --- | --- |
| CC(=O)Nc1ccc(N)cc1 | -0.322 |
| ON=C1CCCCC1 | 1.35 |
| CCc1ccccc1O | -0.213 |
| Cc1cccc2cccnc12 | 0.865 |
| O=C(Cl)c1ccccc1[N+](=O)[O-] | 1.33 |
| O=C(O)CN(CC(=O)O)CC(=O)O | 2.27 |
| O=C(O)c1ccc(CO)o1 | 0.706 |
| CC/C=C1/OC(=O)c2ccccc21 | 0.49 |
| C[C@@H]1CC2(OC[C@]3(C)O[C@H]23)O[C@H]2C[C@@]3(C)[C@@H]4CC[C@H]5C(C)(C)C(O[C@@H]6OC[C@@H](O)[C@H](O)[C@H]6O)CC[C@@]56C[C@@]46CC[C@]3(C)[C@@H]12 (stereo not given in full) | 2.6 |
| Cc1ccc(C#N)cc1 | 0.0504 |
| CSCCC=O | -0.467 |
| C=CCCCC | 0.498 |
| Nc1c(Cl)cc(Cl)cc1Cl | 2.86 |
| Cc1ccc2cccnc2c1 | -0.588 |
| O=C(O)c1cccc(Cl)c1Cl | -0.64 |
| BrC/C=C/CBr | 0.954 |
| COC(=O)CS | 0.405 |
| CC/C=C/C#N | 0.211 |
| COc1ccc(OC)cc1 | -0.441 |
| NC(=S)NNC(N)=S | 0.228 |
